Results on 13 molecules are retold here after PubChem BioAssay AID737 (Emory University Molecular Libraries Screening Center, 2007).

Potency and affinity values are given separately. A number with no mark means an inactive call. Active and inactive are the calls of the source.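 How the source made its calls: active means fitted EC50 under 30 µM, or percent of control over 300% when no usable fit; inactive means the rest.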

In the assay the target is Estrogen receptor (Homo sapiens) (UniProt P03372). The assay can be described thus: ERα coactivator recruitment enhancers – biochemical, TR-FRET, ERα LBD, dose response (AID 737). The note with it: TR-FRET ER-alpha LBD / SRC-Cy5 coactivator recruitment; at 12.5 µM; active compounds read high. In general terms: Time-resolved FRET reads energy transfer from a long-lived donor to a nearby acceptor.
Sequence of Estrogen receptor (Homo sapiens) (P03372 whole entry, looked up, the tested form may be a part): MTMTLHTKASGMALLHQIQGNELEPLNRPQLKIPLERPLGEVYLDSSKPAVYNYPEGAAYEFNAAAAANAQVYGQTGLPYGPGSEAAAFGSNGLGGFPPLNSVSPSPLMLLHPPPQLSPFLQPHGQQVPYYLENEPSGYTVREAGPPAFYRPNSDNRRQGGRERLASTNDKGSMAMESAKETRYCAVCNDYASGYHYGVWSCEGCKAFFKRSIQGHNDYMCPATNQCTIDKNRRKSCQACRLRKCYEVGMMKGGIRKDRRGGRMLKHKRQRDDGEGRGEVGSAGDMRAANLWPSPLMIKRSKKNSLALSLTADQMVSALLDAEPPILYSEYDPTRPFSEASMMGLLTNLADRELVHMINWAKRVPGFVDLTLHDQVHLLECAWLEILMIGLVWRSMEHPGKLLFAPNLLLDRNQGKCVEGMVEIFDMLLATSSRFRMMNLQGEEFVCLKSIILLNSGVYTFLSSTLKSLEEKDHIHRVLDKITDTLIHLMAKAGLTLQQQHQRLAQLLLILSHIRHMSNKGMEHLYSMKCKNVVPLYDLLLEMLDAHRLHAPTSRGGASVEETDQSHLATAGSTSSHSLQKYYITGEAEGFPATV
For the molecule `Cc1ccc(NC(=O)CSc2nnc(Cn3c(=O)sc4ccccc43)n2C)cc1Cl`, the percent of control was 165%.

`Cc1ccc(C)n1-c1cccc(C(=O)O)c1`: the percent of control is 26.6%.

Consider `Cc1ccc(S(=O)(=O)c2nc(S(C)(=O)=O)sc2NCC2CCCO2)cc1` (stereo not drawn), for which the percent of control was 136%.

With `COc1ccc(-c2c(C#N)c(C)nc3c2C(=O)c2ccccc2-3)cc1`, the percent of control was 239%.

For `O=C(Nc1ccc(-c2noc(-c3cccs3)n2)cc1)c1cccnc1`, the percent of control was 208%.

`COc1ccc(OC)c(C(=O)CSc2nnc(-c3ccc(OC)c(OC)c3)o2)c1`: the percent of control was 662% (active).

Consider `O=C(Cc1ccc(Cl)cc1)Nc1ccc2oc(-c3ccncc3)nc2c1`, for which the percent of control is 207%.

`CCOC(=O)N1c2ccccc2C=CC1OCC` (stereo not drawn): the percent of control is 152%.

Take `O=C(c1cc2ccccc2oc1=O)N(Cc1ccco1)Cc1cccs1`: the percent of control is 110%.

For `CCOC(=O)c1sc(NC(=O)c2ccc3ncsc3c2)nc1C`, the percent of control is 349% (active).

For the molecule `O=C(COC(=O)C(O)c1ccccc1)c1ccc2c(c1)OCCO2` (stereo not drawn), the percent of control is 108%.

With `CCOC(=O)c1c(NC(=O)CSc2nnc(-c3ccccc3)o2)sc(C(C)=O)c1C`, the percent of control is 305% (active).

For `CCOC(=O)Cn1c(-c2nonc2NC(=O)c2ccccc2F)nc2ccccc21`, the percent of control is 218%.
